PubChem BioAssay AID431 (Sanford-Burnham Center for Chemical Genomics, 2006)
Screen size: about 63,000 compounds; about 1,100 (1.7%) were called active.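 The calls were made as follows: active = compounds whose percent cytotoxicity in the single-dose primary screen, scaled between solvent and toxic-drug controls, exceeds 50; inactive = the rest.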 For the sample, actives were picked, then their nearest neighbours and some compounds at random. Potency and affinity values are given separately.

experiment: cytotoxicity in KRAS-transformed pancreatic duct cells, primary screen, cell-based, fluorescence, HTS (AID 431); conditions: HPDE-C7K KRASV12 cells, Alamar Blue viability, 48 h; at 10 µM; hits give high values;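 also: 0% = DMSO solvent wells and 100% = doxorubicin-treated wells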

Row | SMILES | cytotoxicity
1 | O=S(=O)(c1cccc(-c2csc(-c3cccnc3)n2)c1)N1CCCCC1 | -13.4% (inactive)
2 | Cc1ccc(NC(=O)CSc2nccc(=O)[nH]2)c(S(=O)(=O)N2CCOCC2)c1 | 2.7% (inactive)
3 | COc1ccccc1-c1cc(C(F)(F)F)nc(N2CCOCC2)n1 | -4.5% (inactive)
4 | CC(C)CN(CC(C)C)S(=O)(=O)N1CCC(C(=O)NCCN2CCOCC2)CC1 | -24.9% (inactive)
5 | O=C(Nc1cc(C(F)(F)F)ccc1N1CCOCC1)c1c(F)c(F)c(F)c(F)c1F | 69.9% (active)
6 | COc1ccc(C(=O)Nc2cccc(C)c2)cc1S(=O)(=O)N1CCOCC1 | 15.9% (inactive)
7 | CCOC(=O)c1ccc(NC(=O)CCc2nc(-c3ccccc3)no2)cc1 | -8% (inactive)
8 | Cn1c(NCCCN2CCOCC2)nc2c1c(=O)n(Cc1ccc(Cl)c(Cl)c1)c(=O)n2C | 54.6% (active)
9 | O=C(Nc1sc2c(c1C(=O)O)CCC2)c1cccs1 | 5.8% (inactive)
10 | Cc1[nH]c(=O)[nH]c1CN1CCCCC1 | -10.3% (inactive)
11 | Cc1ccc2nc(N3CCN(C(=O)c4cccs4)CC3)c(C#N)cc2c1 | 2% (inactive)
12 | COc1ccc(OC)c(S(=O)(=O)n2nnc3ccccc32)c1 | 11.6% (inactive)
13 | CCOc1ccc(-n2c(=O)cc(N3CCN(c4ccccc4)CC3)[nH]c2=O)cc1 | 7.9% (inactive)
14 | Cc1cc2c(c(=O)n1CCN(C)C)C(c1ccncc1)C(C#N)=C(N)O2 (stereo not drawn) | 20.9% (inactive)
15 | Cc1cc(N2C(=O)C(=O)/C(=C(/O)c3ccc(F)cc3)C2c2cccc(Br)c2)no1 (stereo not drawn) | 72.5% (active)
16 | CCN1CCCC1CNc1ncnc2c1[nH]c1ccc(Cl)cc12 (stereo not drawn) | 10.9% (inactive)
17 | Cc1ccccc1S(=O)(=O)Cc1ccc(C(=O)N2CCN(c3cccc(C)c3C)CC2)o1 | 73.9% (active)
18 | CCOC(=O)c1ccc(-n2c(N)c(C(=O)NCc3ccco3)sc2=S)cc1 | 10.8% (inactive)
19 | CCN1CCN(C2CCN(C(C)=O)CC2)CC1 | 5.4% (inactive)
20 | COc1cccc(C(=O)CSc2nnc(CNc3nc(-c4ccccc4)cs3)n2C)c1 | -0.3% (inactive)
21 | O=S(=O)(c1ccc(F)cc1)N1CCC(N2CCN(c3ccccc3)CC2)CC1 | 16.8% (inactive)
22 | Cc1ccc(C(=O)N2CCN(c3cccc(Cl)c3)CC2)cc1C | 27.4% (inactive)
23 | COc1cc2c(C#N)c(N3CCN(c4ccccc4OC)CC3)nc(N)c2c(N)n1 | 57.2% (active)
24 | Cc1cc(C)c(S(N)(=O)=O)c(C)c1-n1cnnn1 | -18.5% (inactive)
25 | Cc1cc(Nc2ccccc2C(=O)O)nc2nc3ccccc3c(=O)n12 | -5.3% (inactive)
26 | NC(=O)C1CCN(C(=O)CN(c2cccc(C(F)(F)F)c2)S(=O)(=O)c2ccccc2)CC1 | -1.4% (inactive)
27 | c1coc(-c2nc(-c3ccco3)c(-c3ccco3)nc2-c2ccco2)c1 | -1.8% (inactive)
28 | Cc1n[nH]c(C)c1C(=O)CC1(O)C(=O)N(CCc2ccccc2)c2ccc(Cl)cc21 (stereo not drawn) | 16.8% (inactive)
